Assay in all cases: DAPPL (digital affinity profiling via proximity ligation, sequencing); 10 mM Tris-HCl pH 7.5, 50 mM NaCl, 1 mM DTT, 4% glycerol, room temperature, 30 min; GST-TFs on glutathione beads, 16-mer random dsDNA library, 0.1% formaldehyde crosslink after washing; high values mean tight binding
What all share (details): protein: recombinant; tags: N-terminal GST; dsDNA, one strand shown

Assay [1] deals with T1, ELK1 (Homo sapiens, UniProt P19419 1-428).
T1 sequence: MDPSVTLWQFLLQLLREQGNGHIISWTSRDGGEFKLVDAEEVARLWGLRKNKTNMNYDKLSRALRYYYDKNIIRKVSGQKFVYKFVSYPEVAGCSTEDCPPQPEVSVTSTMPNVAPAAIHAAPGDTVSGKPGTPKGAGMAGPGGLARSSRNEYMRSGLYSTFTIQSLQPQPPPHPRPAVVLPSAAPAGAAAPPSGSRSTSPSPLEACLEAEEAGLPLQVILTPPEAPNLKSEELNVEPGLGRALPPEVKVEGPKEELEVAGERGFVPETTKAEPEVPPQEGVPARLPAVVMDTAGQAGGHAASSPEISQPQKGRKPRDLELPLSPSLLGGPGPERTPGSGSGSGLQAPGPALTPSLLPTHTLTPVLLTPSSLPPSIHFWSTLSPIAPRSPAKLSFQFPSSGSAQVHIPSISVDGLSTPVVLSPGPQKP
Put shortly: (§1)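 Pools were built from human transcription factors expressed in yeast as GST fusions, captured on glutathione beads and DNA-barcoded, along with a tag-only sample. Incubation with 200 nmole of a 16-mer random double-stranded DNA library lasted 30 min at room temperature in Tris/NaCl/DTT/glycerol buffer, and was followed by washing, 0.1% formaldehyde crosslinking, proximity ligation, PCR amplification and Illumina NextSeq500 sequencing. Binding signal is the quotient of each hexamer's read frequency for a factor and its frequency for the tag-only sample.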

Assay [2] deals with T2, GABPA (Homo sapiens, UniProt Q06546 1-454).
T2 sequence: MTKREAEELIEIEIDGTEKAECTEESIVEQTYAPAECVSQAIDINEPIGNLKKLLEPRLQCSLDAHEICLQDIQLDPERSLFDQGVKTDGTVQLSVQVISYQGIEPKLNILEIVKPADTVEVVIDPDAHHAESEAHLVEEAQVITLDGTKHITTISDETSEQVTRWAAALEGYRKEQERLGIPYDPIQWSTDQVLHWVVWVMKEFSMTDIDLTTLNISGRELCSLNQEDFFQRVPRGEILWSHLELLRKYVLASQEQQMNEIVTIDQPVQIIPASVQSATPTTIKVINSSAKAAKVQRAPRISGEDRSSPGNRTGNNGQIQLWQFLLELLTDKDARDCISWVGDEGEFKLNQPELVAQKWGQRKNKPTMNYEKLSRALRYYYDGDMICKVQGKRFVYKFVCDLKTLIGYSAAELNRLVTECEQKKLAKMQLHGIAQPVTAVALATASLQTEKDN
Put shortly:
as §1

The target of assay [3] is ELF1 (Homo sapiens, UniProt P32519 1-619). Put shortly:
as §1

The target in assay [4] is T3, EHF (Homo sapiens, UniProt Q9NZC4 1-300).
T3 sequence: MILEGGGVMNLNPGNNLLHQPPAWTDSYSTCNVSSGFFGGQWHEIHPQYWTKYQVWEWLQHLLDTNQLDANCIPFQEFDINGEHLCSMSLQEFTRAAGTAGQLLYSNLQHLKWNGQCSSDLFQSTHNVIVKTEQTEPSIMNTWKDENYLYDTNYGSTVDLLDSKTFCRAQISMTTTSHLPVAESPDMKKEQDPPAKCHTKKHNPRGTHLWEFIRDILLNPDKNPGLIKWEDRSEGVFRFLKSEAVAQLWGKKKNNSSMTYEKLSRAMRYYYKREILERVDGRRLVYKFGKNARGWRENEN
Put shortly:
as §1

In assay [5] the target is SPI1 (Homo sapiens, UniProt P17947 1-270). The method in brief:
as §1

The target of assay [6] is SPIB (Homo sapiens, UniProt Q01892 1-262). Put shortly:
as §1

For assay [7], the target named is T4, FEV (Homo sapiens, UniProt Q99581 1-238).
T4 sequence: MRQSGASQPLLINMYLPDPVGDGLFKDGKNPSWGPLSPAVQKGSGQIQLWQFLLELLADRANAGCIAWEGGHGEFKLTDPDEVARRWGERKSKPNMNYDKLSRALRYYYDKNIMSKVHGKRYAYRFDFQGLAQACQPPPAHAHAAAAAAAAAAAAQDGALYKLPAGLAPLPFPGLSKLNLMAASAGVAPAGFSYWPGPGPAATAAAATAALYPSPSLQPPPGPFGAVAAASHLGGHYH
Put shortly: as §1

For assay [8], the target named is ETV5 (Homo sapiens, UniProt P41161 1-510). Put shortly:
as §1

The target in assay [9] is ELF4 (Homo sapiens, UniProt Q99607 1-663). The method in brief: as §1
Chain of ELF4 (Q99607 whole entry): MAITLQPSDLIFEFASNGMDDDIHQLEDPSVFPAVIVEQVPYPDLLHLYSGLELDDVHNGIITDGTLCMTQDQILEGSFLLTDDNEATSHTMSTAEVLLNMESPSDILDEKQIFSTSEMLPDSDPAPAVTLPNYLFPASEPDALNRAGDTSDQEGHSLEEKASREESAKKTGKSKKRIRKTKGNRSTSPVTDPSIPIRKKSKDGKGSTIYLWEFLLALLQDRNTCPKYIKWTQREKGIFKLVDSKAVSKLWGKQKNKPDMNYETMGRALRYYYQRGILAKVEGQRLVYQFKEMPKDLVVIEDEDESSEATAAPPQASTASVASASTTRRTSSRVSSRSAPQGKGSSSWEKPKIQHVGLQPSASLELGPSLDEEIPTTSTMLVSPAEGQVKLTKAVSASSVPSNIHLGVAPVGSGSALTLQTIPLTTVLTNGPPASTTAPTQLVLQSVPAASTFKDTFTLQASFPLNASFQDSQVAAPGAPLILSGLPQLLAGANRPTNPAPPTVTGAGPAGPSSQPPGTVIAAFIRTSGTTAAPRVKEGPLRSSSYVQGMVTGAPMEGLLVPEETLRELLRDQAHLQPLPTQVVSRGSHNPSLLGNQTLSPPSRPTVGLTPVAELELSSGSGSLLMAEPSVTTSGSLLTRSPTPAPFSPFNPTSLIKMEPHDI
Assay [10] addresses T5, ELK4 (Homo sapiens, UniProt P28324-2 1-405).
T5 sequence: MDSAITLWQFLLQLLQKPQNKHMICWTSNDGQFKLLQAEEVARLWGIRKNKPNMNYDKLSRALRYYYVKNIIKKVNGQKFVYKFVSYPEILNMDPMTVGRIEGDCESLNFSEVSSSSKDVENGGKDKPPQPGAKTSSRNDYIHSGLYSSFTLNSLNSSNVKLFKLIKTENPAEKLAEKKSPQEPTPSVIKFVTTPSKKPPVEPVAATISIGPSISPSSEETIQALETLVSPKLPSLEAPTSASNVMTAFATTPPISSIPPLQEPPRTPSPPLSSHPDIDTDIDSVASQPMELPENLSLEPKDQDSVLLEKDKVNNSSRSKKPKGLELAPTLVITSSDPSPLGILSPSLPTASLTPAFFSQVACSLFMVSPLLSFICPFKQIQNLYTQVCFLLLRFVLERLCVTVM
Put shortly:
as §1

The target of assay [11] is T6, ETV2 (Homo sapiens, UniProt O00321 1-342).
T6 sequence: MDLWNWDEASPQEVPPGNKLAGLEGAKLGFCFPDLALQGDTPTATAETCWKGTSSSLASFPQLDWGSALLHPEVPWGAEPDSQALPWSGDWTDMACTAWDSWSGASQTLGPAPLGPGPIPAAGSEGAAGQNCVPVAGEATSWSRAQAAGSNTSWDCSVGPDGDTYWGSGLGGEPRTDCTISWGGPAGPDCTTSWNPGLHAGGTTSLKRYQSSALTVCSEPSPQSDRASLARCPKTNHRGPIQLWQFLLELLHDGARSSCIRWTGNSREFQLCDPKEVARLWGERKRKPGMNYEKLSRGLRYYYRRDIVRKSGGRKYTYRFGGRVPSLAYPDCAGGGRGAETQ
Put shortly:
as §1

In assay [12] the target is ETV1 (Homo sapiens, UniProt P50549 1-477). Put shortly: as §1
Chain of ETV1 (P50549 whole entry): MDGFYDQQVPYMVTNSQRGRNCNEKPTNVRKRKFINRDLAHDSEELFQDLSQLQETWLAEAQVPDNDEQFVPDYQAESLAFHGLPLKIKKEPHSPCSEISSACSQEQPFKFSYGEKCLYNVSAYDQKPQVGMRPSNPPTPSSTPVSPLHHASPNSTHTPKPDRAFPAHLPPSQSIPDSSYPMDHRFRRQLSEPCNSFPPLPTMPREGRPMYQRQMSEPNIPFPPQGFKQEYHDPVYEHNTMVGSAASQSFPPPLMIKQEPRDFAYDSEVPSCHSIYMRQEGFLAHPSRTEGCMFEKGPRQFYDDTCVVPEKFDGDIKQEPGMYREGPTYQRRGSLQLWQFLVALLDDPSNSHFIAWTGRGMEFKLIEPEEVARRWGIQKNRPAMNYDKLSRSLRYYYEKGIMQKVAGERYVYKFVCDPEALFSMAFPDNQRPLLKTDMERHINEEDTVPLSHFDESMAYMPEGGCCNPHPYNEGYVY
The target in assay [13] is T7, ERF (Homo sapiens, UniProt P50548 1-548).
T7 sequence: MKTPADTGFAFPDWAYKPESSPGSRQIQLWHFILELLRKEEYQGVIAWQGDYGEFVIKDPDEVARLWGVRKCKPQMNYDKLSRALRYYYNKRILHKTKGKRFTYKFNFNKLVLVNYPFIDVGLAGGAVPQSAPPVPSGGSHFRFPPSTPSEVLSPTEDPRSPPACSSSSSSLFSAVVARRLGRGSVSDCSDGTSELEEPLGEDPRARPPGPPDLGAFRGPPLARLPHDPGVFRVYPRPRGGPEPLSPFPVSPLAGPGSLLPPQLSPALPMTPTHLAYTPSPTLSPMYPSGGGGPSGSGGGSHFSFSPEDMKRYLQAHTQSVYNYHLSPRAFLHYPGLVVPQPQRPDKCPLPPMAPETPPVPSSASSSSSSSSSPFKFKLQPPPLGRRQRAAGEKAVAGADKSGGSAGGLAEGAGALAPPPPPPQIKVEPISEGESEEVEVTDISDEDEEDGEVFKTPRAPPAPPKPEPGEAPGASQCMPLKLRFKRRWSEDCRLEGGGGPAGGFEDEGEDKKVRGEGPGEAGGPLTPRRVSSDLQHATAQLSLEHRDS
Put shortly: as §1

Assay [14] deals with T8, ETS2 (Homo sapiens, UniProt P15036 1-469).
T8 sequence: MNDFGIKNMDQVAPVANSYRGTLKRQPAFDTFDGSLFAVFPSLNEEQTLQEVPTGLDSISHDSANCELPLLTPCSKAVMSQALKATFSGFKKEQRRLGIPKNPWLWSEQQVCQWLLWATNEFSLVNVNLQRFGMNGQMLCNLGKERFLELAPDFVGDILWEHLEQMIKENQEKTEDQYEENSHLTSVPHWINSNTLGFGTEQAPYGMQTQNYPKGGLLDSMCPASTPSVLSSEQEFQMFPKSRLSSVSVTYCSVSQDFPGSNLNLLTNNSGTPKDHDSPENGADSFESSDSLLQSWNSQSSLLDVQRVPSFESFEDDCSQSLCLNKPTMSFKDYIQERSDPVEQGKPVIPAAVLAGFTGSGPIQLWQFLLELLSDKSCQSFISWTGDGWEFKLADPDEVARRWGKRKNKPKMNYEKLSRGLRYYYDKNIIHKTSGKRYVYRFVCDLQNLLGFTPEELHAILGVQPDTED
The method in brief: as §1

In assay [15] the target is T9, ETV3 (Homo sapiens, UniProt P41162-2 1-143).
T9 sequence: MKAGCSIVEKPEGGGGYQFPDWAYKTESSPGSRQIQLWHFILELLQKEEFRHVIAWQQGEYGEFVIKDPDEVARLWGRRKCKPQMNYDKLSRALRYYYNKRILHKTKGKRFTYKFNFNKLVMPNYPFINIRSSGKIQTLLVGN
Put shortly:
as §1

The target in assay [16] is ETV6 (Homo sapiens, UniProt P41212 1-452). Put shortly:
as §1

Chain of SPIB (Q01892 whole entry): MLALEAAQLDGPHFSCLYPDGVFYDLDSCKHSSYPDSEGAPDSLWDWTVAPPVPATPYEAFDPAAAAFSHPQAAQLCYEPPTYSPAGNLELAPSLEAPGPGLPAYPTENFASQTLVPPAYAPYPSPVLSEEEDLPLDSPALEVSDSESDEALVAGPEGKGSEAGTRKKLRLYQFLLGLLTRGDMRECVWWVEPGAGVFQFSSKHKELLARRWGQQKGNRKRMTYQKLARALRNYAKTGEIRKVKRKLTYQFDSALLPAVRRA
Chain of ELF1 (P32519 whole entry): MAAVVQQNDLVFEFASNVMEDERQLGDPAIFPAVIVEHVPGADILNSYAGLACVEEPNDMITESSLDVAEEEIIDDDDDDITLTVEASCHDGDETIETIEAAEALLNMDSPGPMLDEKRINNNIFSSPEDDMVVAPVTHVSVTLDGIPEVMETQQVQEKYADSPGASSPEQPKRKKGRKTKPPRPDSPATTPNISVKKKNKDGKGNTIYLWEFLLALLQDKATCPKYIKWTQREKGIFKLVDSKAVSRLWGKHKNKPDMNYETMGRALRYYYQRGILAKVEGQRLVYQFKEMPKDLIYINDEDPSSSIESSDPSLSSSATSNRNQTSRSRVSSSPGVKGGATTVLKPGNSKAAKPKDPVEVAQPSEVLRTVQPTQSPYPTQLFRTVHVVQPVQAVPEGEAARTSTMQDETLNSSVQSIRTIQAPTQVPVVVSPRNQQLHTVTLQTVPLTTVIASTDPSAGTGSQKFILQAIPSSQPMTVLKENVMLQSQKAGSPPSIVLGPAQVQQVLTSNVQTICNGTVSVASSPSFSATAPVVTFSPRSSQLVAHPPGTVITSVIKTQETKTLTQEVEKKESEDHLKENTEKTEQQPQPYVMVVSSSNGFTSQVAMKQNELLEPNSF
Chain of ETV6 (P41212 whole entry): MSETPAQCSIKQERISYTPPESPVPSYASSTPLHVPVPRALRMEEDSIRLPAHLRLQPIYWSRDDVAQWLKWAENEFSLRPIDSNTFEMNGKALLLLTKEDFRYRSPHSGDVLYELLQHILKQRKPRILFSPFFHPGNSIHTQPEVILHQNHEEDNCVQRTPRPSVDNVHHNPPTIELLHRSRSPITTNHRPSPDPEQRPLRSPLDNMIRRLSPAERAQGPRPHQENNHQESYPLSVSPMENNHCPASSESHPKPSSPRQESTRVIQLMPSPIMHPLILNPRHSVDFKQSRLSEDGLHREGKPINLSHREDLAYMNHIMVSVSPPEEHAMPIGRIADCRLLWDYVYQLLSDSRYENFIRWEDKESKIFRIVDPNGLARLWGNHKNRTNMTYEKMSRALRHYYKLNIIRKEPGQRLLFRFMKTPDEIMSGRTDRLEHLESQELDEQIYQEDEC
Chain of ETV5 (P41161 whole entry): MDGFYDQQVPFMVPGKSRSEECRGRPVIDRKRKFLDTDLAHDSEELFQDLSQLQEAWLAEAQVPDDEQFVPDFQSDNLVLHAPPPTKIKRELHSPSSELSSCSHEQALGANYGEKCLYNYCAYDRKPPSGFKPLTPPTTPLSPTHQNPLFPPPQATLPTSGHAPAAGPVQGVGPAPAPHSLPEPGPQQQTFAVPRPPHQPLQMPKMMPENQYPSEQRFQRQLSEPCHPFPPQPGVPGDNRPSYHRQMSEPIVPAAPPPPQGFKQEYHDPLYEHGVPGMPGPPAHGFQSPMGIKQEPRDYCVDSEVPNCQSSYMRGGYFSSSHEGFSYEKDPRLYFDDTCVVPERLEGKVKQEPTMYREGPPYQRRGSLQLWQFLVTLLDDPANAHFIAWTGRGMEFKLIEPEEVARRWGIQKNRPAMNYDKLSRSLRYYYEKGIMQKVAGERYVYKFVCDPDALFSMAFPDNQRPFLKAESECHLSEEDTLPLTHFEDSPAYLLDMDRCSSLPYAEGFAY

Consider AGCAAA, for which the binding signal is 1.04 fold enrichment (6-mer frequency, TF over GST control) in assay [1]; 1.06 fold enrichment (6-mer frequency, TF over GST control) in assay [2]; 1.07 fold enrichment (6-mer frequency, TF over GST control) in assay [3]; 1.03 fold enrichment (6-mer frequency, TF over GST control) in assay [4]; 1.04 fold enrichment (6-mer frequency, TF over GST control) in assay [5]; 1.04 fold enrichment (6-mer frequency, TF over GST control) in assay [6]. Moreover, the binding signal in [7] was 1.02 fold enrichment (6-mer frequency, TF over GST control); in [8], 1.07 fold enrichment (6-mer frequency, TF over GST control); in assay [9], 1.05 fold enrichment (6-mer frequency, TF over GST control); in [10], 1.05 fold enrichment (6-mer frequency, TF over GST control); in assay [11], 1.17 fold enrichment (6-mer frequency, TF over GST control); in [12] it was 1.09 fold enrichment (6-mer frequency, TF over GST control). Further, the binding signal in [13] was 1.05 fold enrichment (6-mer frequency, TF over GST control); in assay [14] it was 1.02 fold enrichment (6-mer frequency, TF over GST control); in assay [15], 1.06 fold enrichment (6-mer frequency, TF over GST control); in assay [16], 1.05 fold enrichment (6-mer frequency, TF over GST control).

The record behind these values is article PMC7862700, “An all-to-all approach to the identification of sequence-specific readers for epigenetic DNA modifications on cytosine”.
